High-throughput results deposited in PubChem by National Center for Advancing Translational Sciences (NCATS).
Sampled rows, rich in hits. Any-hit rate of the full collection: about 10%.
Six1-Eya2 blk: Six1/Eya2 interaction inhibition | Q15475+O00167 | AlphaScreen GST-Six1/His-Eya2 binding, biochemical; hits give low values | activity change, % (test concentration not listed) | 0.56% of 360,000 active | AID 651725; in the data active means activity change below about -65%; inconclusive means mostly about -30% to -63%; further: on the % scale 0 is the no-effect control and ±100 the full control effect
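Compounds are tested against tagged Six1 and Eya2 proteins bridged by glutathione donor and nickel acceptor beads; after a one-hour incubation at 37 °C without light, AlphaScreen emission is recorded.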
CtBP-E1A blk: blocks the CtBP interaction with E1A; AID 651724; AlphaScreen GST-E1A/His-CtBP binding, 1536-well; hits give low values; activity change, % (concentration not given with the values); 0.49% of 340,000 active; in the data active means activity change below about -65%; inconclusive means mostly about -30% to -63%; further: on the % scale 0 is the no-effect control and ±100 the full control effect
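Homogeneous bead-based format: GST-tagged E1A captured on glutathione donor beads, His-tagged CtBP on nickel acceptor beads; compounds precede bead addition by 2 h at 37 °C.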
HP1b chromo inh: HP1-beta chromodomain-methylated histone interaction inhibition | P83916 | AlphaScreen HP1-beta / biotin-H3K9me3 peptide binding | Potency, µM (top dose mostly 114 µM), for the others: at the top dose activity change, negative = inhibition, most hits filed as inhibitors | 0.56% of 390,000 active; further: potency means the concentration at half of the fitted maximal effect; nearly all actives have a fitted effect of over 70% in size
Target sequence (P83916 whole entry, looked up): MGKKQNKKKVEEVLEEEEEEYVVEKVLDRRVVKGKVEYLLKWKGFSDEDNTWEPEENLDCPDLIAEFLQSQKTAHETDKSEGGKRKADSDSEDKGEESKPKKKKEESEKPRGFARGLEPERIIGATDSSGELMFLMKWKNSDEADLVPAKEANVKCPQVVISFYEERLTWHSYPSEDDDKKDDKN
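Compound inhibition of the preformed complex between 50 nM HP1-beta and 50 nM biotinylated H3K9me3 peptide was read by AlphaScreen. Buffer was PBS pH 7.4 with 0.01% Tween-20. Incubations ran 30 min at room temperature, with 10 ug/mL donor/acceptor beads.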
G9a block: blocks human histone lysine methyltransferase G9a. Q96KQ7. G9a H3K9 monomethylation, AlphaScreen, 2 h. Potency, µM (top dose mostly 102 µM), for the others: at the highest dose activity, negative = inhibition, actives largely listed as inhibitors. 8.8% of 350,000 active. AID 504332; further: potency means the concentration at half of the fitted maximal effect; on the % scale 0 is the no-effect control and ±100 the full control effect; nearly all actives have a fitted effect of over 75% in size
Target sequence (Q96KQ7 913-1193 limits assumed): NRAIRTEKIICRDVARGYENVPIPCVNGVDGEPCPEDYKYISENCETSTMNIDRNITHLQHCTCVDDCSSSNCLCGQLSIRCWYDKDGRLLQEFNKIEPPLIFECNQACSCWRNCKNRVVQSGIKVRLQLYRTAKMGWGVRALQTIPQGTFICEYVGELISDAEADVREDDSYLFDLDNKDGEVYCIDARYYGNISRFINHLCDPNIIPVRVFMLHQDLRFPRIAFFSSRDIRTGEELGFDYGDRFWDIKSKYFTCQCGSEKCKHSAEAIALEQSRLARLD
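Chemiluminescent proximity detection of H3K9 monomethylation, read after 10 min bead incubation in the dark. Reaction: 20 nM G9a, 500 nM biotin-H3K9 peptide, 20 uM SAM cofactor, 2 h, room temperature, following 15 min enzyme-compound preincubation.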
BAZ2B block: blocks human BAZ2B. Potency, µM (series often up to 114 µM), for the others: at the highest dose activity change, negative = inhibition, most hits filed as inhibitors. 4.4% of 360,000 active. AID 504333. AlphaScreen BAZ2B-H3K14Ac peptide displacement. Q9UIF8; further: potency means the concentration at half of the fitted maximal effect; on the % scale 0 is the no-effect control and ±100 the full control effect; nearly all actives have a fitted effect of over 60% in size
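Complex of BAZ2B and biotin-H3K14Ac (50 nM apiece) forms over 30 min at RT, then faces library compounds up to 110 uM for another 30 min; AlphaScreen beads added, 20 min dark incubation, luminescence read.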
JMJD2A Tudor inh: inhibitors of human JMJD2A Tudor domain | Potency, µM (highest dose often 114 µM), for inactives: at the top dose activity change, negative = inhibition, most hits filed as inhibitors | 4.4% of 390,000 active | AlphaScreen JMJD2A-Tudor / H3K4me3 peptide binding | O75164; further: potency means the concentration at half of the fitted maximal effect; on the % scale 0 is the no-effect control and ±100 the full control effect; nearly all actives have a fitted effect of over 50% in size
* hit, by the source's call; ? = inconclusive; . = not tested or not shown; ! = a repeat was not active; [ ] = dose if it differs, or a comment. Unless noted, the call rests on the fitted dose curve; in most records, active means well fitted inhibition curve with a large enough effect; inconclusive means small, poorly fitted or top-dose-only effect; inactive means no such curve, though single readings can be large or run the other way.

SMILES	Six1-Eya2 blk	CtBP-E1A blk	HP1b chromo inh	G9a block	BAZ2B block	JMJD2A Tudor inh
Cc1ccc(N2CCN(CC(O)COc3cccc4ccccc34)CC2)cc1 (configuration not stated)	?	.	?	40µM*	35µM*	45µM*
CCCn1c2ccccc2c2cnn(CC(=O)Nc3cccc(C(=O)OCC)c3)c(=O)c21	.	.	17%	-4%[59 µM]	-21%	-19%
CC(=O)c1ccc(NC(=O)c2ncn(-c3ccccc3)n2)cc1	.	.	11%	-2%[59 µM]	5%	-15%
CC(C)CC(=O)NCc1ccc2[nH]c3c(c2c1)CCCC3	-1	.	4%	40µM*	.	-32%
Cc1c(NC(=O)c2ccc(COc3ccc4ccccc4c3)o2)c(=O)n(-c2ccccc2)n1C	-4	-5	1%	?	50µM*	-31%
S=c1nc[nH]c2c1ncn2-c1ccc(Cl)cc1	-12	-5	?	.	.	50µM*
Cc1ccc(-c2nc(C#N)c(NCc3ccco3)o2)cc1	-11	-2	4%	-28%[59 µM]	-31%	4%
COc1cc2ccccc2cc1C(=O)Nc1ccc2oc(-c3ccc(F)cc3)nc2c1	.	.	34%	-2%[59 µM]	-2%	-23%
S=C(Nc1ccc(Oc2ccccc2)cc1)NC1CCCCC1	-8	-6	16%	-4%[59 µM]	-7%	-16%
CCCCS(=O)(=O)CC(O)CSc1nc(-c2ccc(C)cc2)cc(-c2ccccc2)c1C#N (configuration not stated)	.	.	-8%	7.9µM*	-2%	-25%
Cc1cccc(NC(=O)CSc2ncnc3nc[nH]c23)c1C	0	2	33%	45µM*	-34%	-30%
COc1ccccc1CN1CCN(C(=O)c2ccncc2)CC1	11	1	?	?	25µM*	7.9µM*
COc1cc2c(cc1OC)n(CC(=O)Nc1ccc(C)cc1C)c(=O)n1nc(-c3ccccc3)nc21	.	.	51%	6%[59 µM]	-2%	-4%
CCOc1ccc(NC2SC(=O)N(Cc3ccccc3)C2=O)cc1 (configuration not stated)	.	.	-20%	11µM*	?	?
CCN(CC)CC(O)Cn1c(C)c(-c2ccccc2)c2cc([N+](=O)[O-])ccc21 (configuration not stated)	-9	-13	-12%	45µM*	?	?
Cc1ccc(Nc2nnc(SCC(=O)NC(Cc3c[nH]c4ccccc34)C(=O)O)s2)cc1 (configuration not stated)	?	.	1%	13µM*	50µM*	-23%
Cc1cccn2c(=O)c(C(=O)N3CCN(c4ccc(Cl)cc4)CC3)cnc12	.	.	-15%	4%[59 µM]	-13%	-19%
BrC(=C\c1ccccc1)/C=N/N1CCN(c2ccccc2)CC1	-13	-26	-30%	20µM*	?	-29%
CCOc1ccc2nc3cc(NCc4ccc(OC)cc4)ccc3c(N)c2c1	-5	.	38%	35µM*	?	?
Cc1ccc(-c2nn(-c3ccccc3)cc2C(=O)O)o1	.	.	.	4.5µM*	?	.
Cc1ccc(S(=O)(=O)N(C)C[C@H]2Oc3c(NC(=O)Nc4cccc5ccccc45)cccc3C(=O)N([C@@H](C)CO)C[C@@H]2C)cc1	-71*	-75*	29%	.	.	-22%
CN(C)c1ccc(NC(=O)c2cccc(N3C(=O)C4C5C=CC(C5)C4C3=O)c2)cc1 (configuration not stated)	-11	-9	-20%	10µM*	-34%	-25%
CC1(C(=O)CSc2n[nH]c(-c3ccccc3Cl)n2)CCC(=O)O1 (configuration not stated)	.	.	.	10µM*	?	.
CCN1/C(=C2/OC(=S)N(C)C2=O)Sc2ccccc21	19	-8	56%	?	-7%	-5%
CCOc1cc(CNc2ccc(S(N)(=O)=O)cc2)cc(Cl)c1OC	6	-1	-4%	7%[59 µM]	-3%	-14%
SMILES	Six1-Eya2 blk	CtBP-E1A blk	HP1b chromo inh	G9a block	BAZ2B block	JMJD2A Tudor inh
Cc1ccccc1-n1c(O)cc(=O)[nH]c1=S	3	1	29%	45µM*	-21%	1%
Cc1ccc2nc(COc3ccccc3NC(=O)C(C)(C)C)cc(=O)n2c1	.	.	16%[57 µM]	5%[59 µM]	3%	-11%
CC1=C(c2ccc(C(C)C)cc2)S(=O)(=O)N=C1N1CCC(C(=O)NCc2ccc(C)o2)CC1	.	.	45%	3%[59 µM]	2%	-10%
COc1ccc(N2CCN(CC(=O)c3c[nH]c4ccccc34)CC2)cc1	-13	8	4%	5%	9%	-7%
Cc1cccn2c(=O)c3cc(C#N)c(=N)n(CCN4CCOCC4)c3nc12	9	-2	1%	19%	50µM*	7%[11.4 µM]
CCCCCC(=O)Nc1cc(S(=O)(=O)N2CCCCC2)ccc1N1CCOCC1	-3	-1	29%	-2%[12.7 µM]	-2%	-3%
N/C(=N\OC(=O)c1csnn1)c1ccc(C(F)(F)F)cc1	-1	5	-20%	18µM*	-1%	-5%
Cc1cc(C(=O)Nc2ccccc2C(=O)O)ccc1NC(=O)COc1ccccc1Cl	-1	-4	24%	22µM*	-5%	-6%
O=C(CSc1nc2c([nH]c3ccccc32)c(=O)n1-c1ccc(Cl)cc1)N1CCOCC1	.	.	52%[57 µM]	8%[59 µM]	42%	-6%
C/C(=N\NC(=O)c1ccccn1)c1ccc(Cl)cc1	-16	-14	30%	.	?	-23%
Fc1ccc(-c2csc3ncnc(Nc4ccc(N5CCOCC5)cc4)c23)cc1	?	-10	-24%	32%[0.501 µM]	40µM*	?
COc1ccc2c(c1)c1c(c(=O)n(-c3ccc(F)c(Cl)c3)c(=O)n1CC(=O)N1CCCC1)n2C	.	.	14%	-6%[59 µM]	-10%	-8%
O=C1NC(=S)S/C1=C\c1cc(Cl)cc(Cl)c1O	?	?	45µM*	.	.	40µM*
O=[N+]([O-])c1cc(Br)c2nsnc2c1N1CCOCC1	?	?	20µM*	.	32µM*	40µM*
O=C(O)CC(NS(=O)(=O)c1ccc(Br)s1)c1ccccc1 (configuration not stated)	.	.	20%	-24%[59 µM]	9%[57.1 µM]	-8%
O=C(NCCO)c1ccc2[nH]c3c(c2c1)CCCC3	1	-15	0%	?	-29%	-19%
CC(C)Cn1c(N)c(C(=O)COC(=O)c2cc(-c3ccco3)nc3ccccc23)c(=O)n(C)c1=O	-9	-3	?	?	79µM*	40µM*
